This is an account of results in PubChem BioAssay (EPA / NIEHS).

Results filed as inconclusive are left out. Where a structure was tested more than once in an assay, its records may differ in their call. Activity calls are given as the source filed them. How the source made its calls, unless noted: active means hit-call score of the fitted dose curve at least 0.9, where 1 is the maximum; inactive means score below 0.9.

Assay [1] in a line: ATG_NFI_CIS: Attagene CIS-FACTORIAL HepG2 Assay for human Nuclear Factor I (NFI) (AID 2282989). To be noted: HepG2 cis-regulatory reporter, NFI response element transcription; actives raise or lower the signal. In a few lines: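 Reporter transcription driven by endogenous transcription factors in HepG2 cells; 24 h treatment. Quantitation by labelled RT-PCR fragments on capillary electrophoresis, gain- or loss-of-signal relative to DMSO.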

Assay [2] addresses Myc proto-oncogene protein (Homo sapiens) (UniProt P01106). The assay can be described thus: ATG_Myc_CIS: Attagene CIS-FACTORIAL HepG2 Assay for human Myelocytomatosis (Myc) Proto-Oncogene Transcription Factor (AID 2282990). Particulars: HepG2, Attagene cis-reporter transcription factor activity; actives raise or lower the signal. In short, it runs like this: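 Cells of the HepG2 human liver line bear multiple cis-driven reporter transcription units. Reporter mRNA after 24 h exposure is reverse-transcribed, amplified, labelled and resolved by capillary electrophoresis, with gain- or loss-of-signal fitting relative to DMSO.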

Assay [3] is described as follows: ATG_NF_kB_CIS: Attagene CIS-FACTORIAL HepG2 Assay for human Nuclear Factor Kappa B (NF-kB) (AID 2282991). To be noted: HepG2 Attagene cis-factorial NF-kB reporter mRNA; actives raise or lower the signal. In short, it runs like this: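 HepG2, transient multi-reporter transfection, cis promoter elements (endogenous TFs). 24 h exposure. Total RNA → RT → PCR → 6-FAM label → HpaI → CE. Gain/loss vs DMSO.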

Assay [4] in a line: ATG_NRF2_ARE_CIS: Attagene CIS-FACTORIAL HepG2 Assay for human Nuclear Factor Erythroid 2 Related Factor 2 (NFR2) response to Antioxidant Response Elements (ARE) (AID 2282992).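 On AC50: reporter mRNA level measured by RT-PCR and capillary electrophoresis fluorescence.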 To be noted: HepG2 Attagene ARE/NRF2 reporter, transcription factor activity; actives raise or lower the signal. In a few lines: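 Transient MRTU transfection of HepG2; 24 h compound exposure; TriZol RNA, RT with oligo(dT), PCR, 6-FAM primer extension, HpaI cut, CE. Bidirectional fit vs DMSO.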

A short description of assay [5]: ATG_Oct_MLP_CIS: Attagene CIS-FACTORIAL HepG2 Assay for human Octamer-Binding Transcription Factor (Oct) (AID 2282993). Particulars: HepG2 Attagene cis-factorial Oct reporter, mRNA; actives raise or lower the signal. In a few lines: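 Transfected HepG2 cells, 24 h treatment. Reporter mRNA quantified by RT-PCR–capillary electrophoresis; bidirectional fitting against DMSO.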

For assay [6], the target named is Cellular tumor antigen p53 (Homo sapiens) (UniProt P04637). The assay can be described thus: ATG_p53_CIS: Attagene CIS-FACTORIAL HepG2 Assay for human p53 Transcription Factor (AID 2282994). To be noted: HepG2 p53 cis-element reporter, Attagene mRNA; actives raise or lower the signal. In a few lines:
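HepG2, transient MRTU transfection (cis promoter elements, endogenous TFs); 24 h dosing; RNA isolation, RT-PCR, 6-FAM primer extension, HpaI digest, CE fluorescence; bidirectional fit vs DMSO.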

The nature of assay [7]: BSK_3C_TissueFactor: BioMAP Diversity Plus: 3C Assay for Tissue Factor Biomarker Activity (AID 2282997). Particulars: BioMAP 3C HUVEC, tissue factor biomarker readout; actives raise or lower the signal. In short, it runs like this: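 HUVEC were treated 24 h, then surface tissue factor measured by ELISA and fitted bidirectionally against DMSO. Parallel SRB total-protein staining assessed overt cytotoxicity at the same time point.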

The nature of assay [8]: BSK_3C_uPAR: BioMAP Diversity Plus: 3C Assay for Urokinase-type plasminogen activator receptor (uPAR) Biomarker Activity (AID 2282998). To be noted: BioMAP 3C HUVEC, uPAR biomarker ELISA; actives raise or lower the signal. In short, it runs like this: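 Readout: ELISA for surface uPAR. System: human umbilical vein endothelial primary cells, 24 h after chemical exposure. Analysis: bidirectional fit, DMSO baseline.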
On the technique in general: ELISA stands for enzyme-linked immunosorbent assay.

The nature of assay [9]: BSK_4H_Eotaxin3: BioMAP Diversity Plus: 4H Assay for Eotaxin 3 Biomarker Activity (AID 2283000). Particulars: primary human endothelial cells (HUVEC); actives raise or lower the signal. In short, it runs like this: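 Eotaxin-3 (CCL26) levels were measured by ELISA in HUVEC primary cultures 24 h post-dosing. Gain or loss of signal was fitted in both directions, with DMSO serving as baseline and negative control.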

For assay [10], the target named is human Peroxisome Proliferator-activated Receptor delta (PPARd), PPARD (gene 5467) (UniProt Q03181). The assay is described as follows: ATG_PPARd_TRANS: Attagene TRANS-FACTORIAL HepG2 Assay for human Peroxisome Proliferator-activated Receptor delta (PPARd) (AID 2283002; active means hit-call score of the fitted dose curve at least 0.9, where 1 is the maximum). In a few lines: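 Cell-based TRANS reporter: HepG2, transient MRTU transfection, 24 h exposure. Readout = reporter mRNA (RT-PCR/CE, 6-FAM). Gain-of-signal fit vs DMSO control.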

Read-out in assay [11]: Intercellular Adhesion Molecule 1 (ICAM1), ICAM1 (gene 3383)
The assay can be described thus: BSK_3C_ICAM1: BioMAP Diversity Plus: 3C Assay for Intercellular Adhesion Molecule 1 (ICAM1) Biomarker Activity (AID 2283003). Particulars: primary human endothelial cells (HUVEC); actives raise or lower the signal. In short, it runs like this:
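Human vascular endothelial primary cells, 3C conditions, 24 h treatment. ICAM-1 by ELISA.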

Assay [12] is described as follows: BSK_3C_Proliferation: Cell Proliferation Assessment in the BioMAP Diversity Plus: 3C Assay (AID 2283006).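 Further: potency may reflect either rise or fall in cell number versus DMSO.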 To be noted: primary human endothelial cells (HUVEC). In short, it runs like this: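 Proliferation of human vascular endothelial primary cells after 48 h dosing, quantified as SRB-stained protein at 560 nm relative to DMSO.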
For assay [13], the target named is Peroxisome proliferator-activated receptor gamma (Homo sapiens) (UniProt P37231). The assay can be described thus: ATG_PPARg_TRANS: Attagene TRANS-FACTORIAL HepG2 Assay for human Peroxisome Proliferator-activated Receptor-gamma (PPARg) (AID 2283007; active means hit-call score of the fitted dose curve at least 0.9, where 1 is the maximum). In a few lines: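 Multiplexed reporter transcription units in HepG2, 24 h dosing, reporter transcripts quantified by fluorescent RT-PCR and capillary electrophoresis. Increase over DMSO scored.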

Assay [14] has as its target Nuclear receptor subfamily 1 group I member 2 (Homo sapiens) (UniProt O75469). The assay can be described thus: ATG_PXR_TRANS: Attagene TRANS-FACTORIAL HepG2 Assay for human Pregnane X Receptor (PXR) (AID 2283008; active means hit-call score of the fitted dose curve at least 0.9, where 1 is the maximum). In a few lines: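 Read-out is fluorescence of labelled reporter cDNA fragments separated by capillary electrophoresis after RT-PCR and HpaI digestion. Source: HepG2 cells carrying PXR-GAL4/UAS reporter constructs, treated 24 h; activity fitted upward relative to DMSO.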

In assay [15] the target is human Retinoic Acid Receptor beta (RARb), RARB (gene 5915) (UniProt P10826). The assay can be described thus: ATG_RARb_TRANS: Attagene TRANS-FACTORIAL HepG2 Assay for human Retinoic Acid Receptor beta (AID 2283004; active means hit-call score of the fitted dose curve at least 0.9, where 1 is the maximum). In a few lines: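 HepG2 cells were transiently transfected with GAL4-UAS reporter units that report activity of exogenous chimeric NR-Gal4 proteins, then exposed to compound for 24 h. Reporter mRNA was quantified by RT-PCR with capillary electrophoresis fluorescence, as gain of signal over DMSO.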

Assay [16] has as its target human Retinoic Acid Receptor gamma (RARg), RARG (gene 5916) (UniProt P13631). The assay is described as follows: ATG_RARg_TRANS: Attagene TRANS-FACTORIAL HepG2 Assay for human Retinoic Acid Receptor gamma (RARg) (AID 2283009; active means hit-call score of the fitted dose curve at least 0.9, where 1 is the maximum). In a few lines:
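HepG2, RARg-GAL4 TRANS system, 24 h exposure; reporter mRNA by RT-PCR + CE fluorescence; increase over DMSO.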

The target of assay [17] is human RAR-related Orphan Receptor beta (RORb), RORB (gene 6096) (UniProt Q92753). The assay is described as follows: ATG_RORb_TRANS: Attagene TRANS-FACTORIAL HepG2 Assay for human RAR-related Orphan Receptor beta (RORb) (AID 2283010; active means hit-call score of the fitted dose curve at least 0.9, where 1 is the maximum). In short, it runs like this:
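In this TRANS-format test, human HepG2 cells express chimeric NR-Gal4 fusion proteins driving GAL4-UAS reporters. After 24 h dosing, reporter transcripts are measured by fluorescent RT-PCR/capillary electrophoresis, with DMSO as negative control.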

Assay [18] deals with human Peroxisome Proliferator-activated Receptor alpha (PPARa), PPARA (gene 5465) (UniProt Q07869). The assay is described as follows: ATG_PPARa_TRANS: Attagene TRANS-FACTORIAL HepG2 Assay for human Peroxisome Proliferator-activated Receptor alpha (PPARa) (AID 2283001; active means hit-call score of the fitted dose curve at least 0.9, where 1 is the maximum). In a few lines:
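Reporter transcripts from GAL4-UAS units in transfected HepG2 were quantified 24 h after dosing. Detection used reverse transcription, PCR, fluorescent primer extension and capillary electrophoresis, with DMSO as baseline.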

Assay [19] deals with Retinoic acid receptor alpha (Homo sapiens) (UniProt P10276). The assay can be described thus: ATG_RARa_TRANS: Attagene TRANS-FACTORIAL HepG2 Assay for human Retinoic Acid Receptor alpha (RARa) (AID 2283005; active means hit-call score of the fitted dose curve at least 0.9, where 1 is the maximum). In a few lines:
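Reporter transcripts, measured by RT-PCR with fluorescent labeling and capillary electrophoresis after 24 h dosing, reflect activity of an exogenous human RARa–GAL4 fusion in transiently transfected HepG2. Fitted for increase relative to DMSO.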

human Peroxisome Proliferator-activated Receptor delta (PPARd), PPARD (gene 5467), sequence (Q03181 whole entry, looked up): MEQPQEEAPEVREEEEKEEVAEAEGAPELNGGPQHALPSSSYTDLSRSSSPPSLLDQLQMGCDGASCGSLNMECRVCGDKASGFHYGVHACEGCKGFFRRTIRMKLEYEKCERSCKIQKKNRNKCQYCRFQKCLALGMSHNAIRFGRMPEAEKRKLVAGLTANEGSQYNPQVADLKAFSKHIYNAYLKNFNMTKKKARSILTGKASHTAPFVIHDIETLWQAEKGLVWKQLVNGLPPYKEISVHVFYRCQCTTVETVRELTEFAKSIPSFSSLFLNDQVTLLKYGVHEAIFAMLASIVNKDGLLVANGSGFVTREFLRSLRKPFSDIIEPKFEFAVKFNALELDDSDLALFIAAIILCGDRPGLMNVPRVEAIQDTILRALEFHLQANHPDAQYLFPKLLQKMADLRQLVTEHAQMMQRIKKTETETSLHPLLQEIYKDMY
Nuclear receptor subfamily 1 group I member 2 (Homo sapiens), sequence (O75469 whole entry, looked up, the tested form may be a part): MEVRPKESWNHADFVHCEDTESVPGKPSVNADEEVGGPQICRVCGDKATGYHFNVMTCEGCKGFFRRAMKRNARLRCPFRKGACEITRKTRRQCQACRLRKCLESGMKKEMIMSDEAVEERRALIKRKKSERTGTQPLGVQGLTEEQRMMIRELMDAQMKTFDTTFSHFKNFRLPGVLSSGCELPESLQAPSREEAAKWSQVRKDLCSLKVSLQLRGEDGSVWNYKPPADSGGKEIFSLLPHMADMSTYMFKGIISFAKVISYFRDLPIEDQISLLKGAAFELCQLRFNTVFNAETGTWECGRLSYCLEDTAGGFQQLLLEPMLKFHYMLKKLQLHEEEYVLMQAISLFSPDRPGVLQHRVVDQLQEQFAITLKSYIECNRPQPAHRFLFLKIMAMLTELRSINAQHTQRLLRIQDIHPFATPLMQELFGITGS
human Retinoic Acid Receptor beta (RARb), RARB (gene 5915), sequence (P10826 whole entry, looked up, the tested form may be a part): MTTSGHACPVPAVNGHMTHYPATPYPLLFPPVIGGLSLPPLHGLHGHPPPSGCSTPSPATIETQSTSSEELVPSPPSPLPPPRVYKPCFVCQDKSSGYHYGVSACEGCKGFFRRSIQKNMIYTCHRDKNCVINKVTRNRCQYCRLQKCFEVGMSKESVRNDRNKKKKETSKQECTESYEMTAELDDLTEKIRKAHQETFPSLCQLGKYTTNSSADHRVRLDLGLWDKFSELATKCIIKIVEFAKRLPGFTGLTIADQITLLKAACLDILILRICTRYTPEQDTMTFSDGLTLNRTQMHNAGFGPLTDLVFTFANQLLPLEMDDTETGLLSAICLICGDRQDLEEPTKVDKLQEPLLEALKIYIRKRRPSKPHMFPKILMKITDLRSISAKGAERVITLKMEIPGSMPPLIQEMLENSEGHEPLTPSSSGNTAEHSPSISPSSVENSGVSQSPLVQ
human Retinoic Acid Receptor gamma (RARg), RARG (gene 5916), sequence (P13631 whole entry, looked up, the tested form may be a part): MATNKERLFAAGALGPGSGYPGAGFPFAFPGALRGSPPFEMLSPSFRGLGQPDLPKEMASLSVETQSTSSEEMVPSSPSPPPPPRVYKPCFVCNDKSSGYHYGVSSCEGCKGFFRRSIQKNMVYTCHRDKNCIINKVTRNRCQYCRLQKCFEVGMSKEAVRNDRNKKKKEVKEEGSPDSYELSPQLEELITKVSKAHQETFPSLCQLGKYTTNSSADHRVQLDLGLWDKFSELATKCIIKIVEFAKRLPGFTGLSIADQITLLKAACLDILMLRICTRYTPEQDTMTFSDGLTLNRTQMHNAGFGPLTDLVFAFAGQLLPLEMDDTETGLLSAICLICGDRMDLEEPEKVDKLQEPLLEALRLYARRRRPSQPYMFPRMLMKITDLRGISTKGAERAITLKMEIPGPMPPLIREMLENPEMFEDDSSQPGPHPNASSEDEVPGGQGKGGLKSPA
Peroxisome proliferator-activated receptor gamma (Homo sapiens), sequence (P37231 whole entry, looked up): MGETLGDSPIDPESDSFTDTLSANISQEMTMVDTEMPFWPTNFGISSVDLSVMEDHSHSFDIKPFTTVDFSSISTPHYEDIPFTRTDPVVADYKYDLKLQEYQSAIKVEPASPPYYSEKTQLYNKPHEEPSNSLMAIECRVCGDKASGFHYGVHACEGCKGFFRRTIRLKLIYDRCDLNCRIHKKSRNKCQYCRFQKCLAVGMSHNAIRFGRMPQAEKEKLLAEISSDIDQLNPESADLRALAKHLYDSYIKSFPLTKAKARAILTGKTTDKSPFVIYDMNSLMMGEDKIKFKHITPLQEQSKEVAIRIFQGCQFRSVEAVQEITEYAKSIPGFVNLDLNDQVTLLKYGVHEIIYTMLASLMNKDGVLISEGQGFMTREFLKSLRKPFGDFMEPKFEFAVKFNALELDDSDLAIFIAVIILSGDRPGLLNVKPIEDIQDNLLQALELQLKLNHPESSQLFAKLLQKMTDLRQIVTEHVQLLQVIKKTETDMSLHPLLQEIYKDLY
Cellular tumor antigen p53 (Homo sapiens), sequence (P04637 whole entry, looked up): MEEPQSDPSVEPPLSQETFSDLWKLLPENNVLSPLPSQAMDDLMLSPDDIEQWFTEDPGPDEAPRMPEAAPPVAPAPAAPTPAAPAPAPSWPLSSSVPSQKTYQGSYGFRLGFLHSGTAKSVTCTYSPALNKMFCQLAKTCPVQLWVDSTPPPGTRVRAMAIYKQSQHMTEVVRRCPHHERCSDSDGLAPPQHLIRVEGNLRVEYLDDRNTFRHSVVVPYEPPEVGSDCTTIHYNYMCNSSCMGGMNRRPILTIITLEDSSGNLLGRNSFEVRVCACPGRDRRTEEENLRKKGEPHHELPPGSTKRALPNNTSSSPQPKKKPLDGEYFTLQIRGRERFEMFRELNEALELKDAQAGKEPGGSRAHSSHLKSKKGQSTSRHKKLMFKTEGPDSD
Myc proto-oncogene protein (Homo sapiens), sequence (P01106 whole entry, looked up): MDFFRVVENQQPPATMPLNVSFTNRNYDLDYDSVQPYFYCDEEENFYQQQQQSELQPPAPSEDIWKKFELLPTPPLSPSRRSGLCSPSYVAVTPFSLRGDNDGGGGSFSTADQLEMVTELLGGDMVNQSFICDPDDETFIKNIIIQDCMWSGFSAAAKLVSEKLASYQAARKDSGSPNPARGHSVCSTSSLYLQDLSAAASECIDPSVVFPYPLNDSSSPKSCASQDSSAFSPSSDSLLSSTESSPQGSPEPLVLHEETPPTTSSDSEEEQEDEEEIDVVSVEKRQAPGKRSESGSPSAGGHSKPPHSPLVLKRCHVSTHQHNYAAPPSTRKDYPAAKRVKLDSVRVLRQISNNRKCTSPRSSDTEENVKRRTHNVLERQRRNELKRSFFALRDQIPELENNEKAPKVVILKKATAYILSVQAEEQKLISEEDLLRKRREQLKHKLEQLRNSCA
Retinoic acid receptor alpha (Homo sapiens), sequence (P10276 whole entry, looked up, the tested form may be a part): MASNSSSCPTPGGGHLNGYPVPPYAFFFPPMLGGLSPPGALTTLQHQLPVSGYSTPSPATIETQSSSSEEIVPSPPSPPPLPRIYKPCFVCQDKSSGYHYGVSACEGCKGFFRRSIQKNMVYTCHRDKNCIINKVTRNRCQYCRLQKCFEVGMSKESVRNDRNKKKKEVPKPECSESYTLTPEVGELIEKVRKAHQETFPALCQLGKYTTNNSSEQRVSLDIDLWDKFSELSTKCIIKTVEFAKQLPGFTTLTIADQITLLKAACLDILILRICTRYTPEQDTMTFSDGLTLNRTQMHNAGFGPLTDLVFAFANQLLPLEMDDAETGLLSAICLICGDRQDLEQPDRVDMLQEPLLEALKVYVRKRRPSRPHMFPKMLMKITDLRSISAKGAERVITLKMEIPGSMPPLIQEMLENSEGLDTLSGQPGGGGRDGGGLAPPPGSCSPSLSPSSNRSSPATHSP
human Peroxisome Proliferator-activated Receptor alpha (PPARa), PPARA (gene 5465), sequence (Q07869 whole entry, looked up, the tested form may be a part): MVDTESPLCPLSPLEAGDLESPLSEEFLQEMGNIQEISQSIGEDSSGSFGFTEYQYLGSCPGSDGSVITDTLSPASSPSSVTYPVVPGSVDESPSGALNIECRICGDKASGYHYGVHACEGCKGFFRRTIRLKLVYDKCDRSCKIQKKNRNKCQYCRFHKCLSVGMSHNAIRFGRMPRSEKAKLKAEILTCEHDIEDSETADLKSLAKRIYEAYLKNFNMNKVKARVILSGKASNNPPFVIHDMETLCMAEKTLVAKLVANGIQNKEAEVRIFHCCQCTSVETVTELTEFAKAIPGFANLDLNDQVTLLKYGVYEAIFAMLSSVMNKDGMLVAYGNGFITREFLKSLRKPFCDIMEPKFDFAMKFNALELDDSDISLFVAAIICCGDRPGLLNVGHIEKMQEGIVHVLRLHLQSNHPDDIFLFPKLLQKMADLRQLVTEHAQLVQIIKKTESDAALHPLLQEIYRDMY
human RAR-related Orphan Receptor beta (RORb), RORB (gene 6096), sequence (Q92753 whole entry, looked up, the tested form may be a part): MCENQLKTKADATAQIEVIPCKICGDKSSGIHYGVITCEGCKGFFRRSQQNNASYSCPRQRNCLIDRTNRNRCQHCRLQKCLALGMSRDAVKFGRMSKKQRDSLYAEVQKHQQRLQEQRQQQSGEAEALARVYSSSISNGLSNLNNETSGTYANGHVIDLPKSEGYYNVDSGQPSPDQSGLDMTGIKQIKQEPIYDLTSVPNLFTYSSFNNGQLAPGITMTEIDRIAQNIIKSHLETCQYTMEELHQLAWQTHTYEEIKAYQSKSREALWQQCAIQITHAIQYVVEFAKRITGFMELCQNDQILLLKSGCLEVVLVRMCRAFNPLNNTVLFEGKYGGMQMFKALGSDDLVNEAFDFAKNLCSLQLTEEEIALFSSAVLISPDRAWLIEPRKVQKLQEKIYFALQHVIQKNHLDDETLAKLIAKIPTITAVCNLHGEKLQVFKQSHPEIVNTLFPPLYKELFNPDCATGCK

Take `C=COC(=O)C(C)(C)CCCCCC`: the outcome in assay [1], in assay [2], in [3], in [5], in [6] and in assay [10] was inactive. For the same compound, the compound was classed as inactive in assay [13]. For the same compound, the concentration at half-maximal activity (AC50) is 142 µM (active) in assay [4]; 29.9 µM (active) in assay [7]; 31.3 µM (active) in assay [8]; 30.3 µM (active) in assay [9]; 30.7 µM (active) in [11]; 26.7 µM (active) in assay [12]. Further, the AC50 in assay [14] is 36.5 µM (active).

Regarding `CCCCCCCCCC=CCC1CC(=O)OC1=O` (stereo not given), the result in assay [1], in assay [2], in assay [4] and in [5] was inactive. The AC50 in assay [3] is 54.9 µM (active).

As to `O=C(c1cc(O)c(O)c(O)c1)c1ccc(O)c(O)c1O`, the outcome in assay [1], in assay [2], in assay [3], in assay [4], in [5] and in [10] was inactive. Also, the compound was classed as inactive in assay [15], in assay [14], in [16] and in [17]. Further, in [6], the AC50 is 100 µM (active).

Regarding `CC(C)C=O`, the call in [1], in assay [2], in assay [3], in [4], in [5] and in assay [6] was inactive. For the same compound, the call in [18], in assay [10], in [15], in [19], in [13] and in assay [14] was inactive. Besides, the compound was classed as inactive in assay [16] and in assay [17]. The concentration at half-maximal activity (AC50) in assay [4] was 64.6 µM (active).

In the case of `CCCCCCCCCCCC(=O)NCCCN(C)C`, the concentration at half-maximal activity (AC50) is 17.1 µM (active) in [1], 20.9 µM (active) in assay [5] and 20.2 µM (active) in assay [6]. Further, the result in [2], in [3], in assay [4], in assay [18] and in assay [14] was inactive.

Turning to `CCCCCCCCCCCCCC[n+]1ccccc1`, the call in assay [1], in [2], in [3], in assay [5], in assay [6] and in assay [10] was inactive. For the same compound, the compound was called inactive in assay [15], in assay [19], in [14] and in [16]. Also, the values for the AC50 in assay [4] and in [13] were 0.172 µM (active) and 13.6 µM (active), respectively.

The term AC50 denotes the concentration at which the activity in the assay is half-maximal.
